In PubChem BioAssay AID504444 (National Center for Advancing Translational Sciences (NCATS), 2011):
The whole screen tested about 360,000 compounds, of which about 7,500 (2.1%) were called active. Not shown: some 20% with an inconclusive outcome. This is one part of a sample in which actives are shown more often than they occur. Unmarked numbers belong to inactive results. Calls follow the shape of the dose curve; as a rule, active = well fitted inhibition curve with a large enough effect; inconclusive = small, poorly fitted or top-dose-only effect, or effect the other way; inactive = flat fitted curve, though single readings scatter.

Assay: Nrf2 qHTS screen for inhibitors; also: nearly all actives have a fitted effect of over 60% in size
Conditions: A549 ARE-Fluc reporter, luciferase luminescence, 18-24 h; series mostly up to 46 µM; activity change, negative = inhibition: at the top concentration
In short: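 A549 ARE_Fluc cells, 5000/well, 5% FBS OPTI-MEM; compounds in dose-response, 18-24 h at 37 °C/5% CO2; CellTiter-Fluor viability read (Ex 405/Em 525), then BugLite luciferase luminescence = Nrf2 activity.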
% is scaled to controls: 0 for no effect and ±100 for the full control effect; potency is read from the fitted curve at half-maximal effect.

| SMILES | activity change, negative = inhibition | Potency |
| --- | --- | --- |
| Cc1oc(-c2ccccc2)nc1Cn1c(SCc2cccc(C(F)(F)F)c2)nc2cccnc21 |  | 25.9 µM (active) |
| O=C(NCc1nnc(C(=O)Nc2ccc(C(F)(F)F)cc2Cl)o1)c1ccccc1 | 13.5% |  |
| CCOCCCNC(=O)c1cn(CC)c2ccc(S(=O)(=O)N3CCc4ccccc4C3)cc2c1=O | -18.4% |  |
| COc1ccc(-n2nnnc2SCC(=O)NCc2cccs2)cc1 | 1.52% |  |
| O=C(OCCOc1ccccc1F)c1cc(S(=O)(=O)N2CCOCC2)ccc1F | -14.5% |  |
| CCN(CC)CCCC(C)n1c2nc(=O)[nH]c(=O)c-2nc2cc(Cl)ccc21 (stereo not drawn) |  | 20.6 µM (active) |
| Cc1cccc(-n2c(SCC(N)=O)nc3c(oc4ccccc43)c2=O)c1 | 1.69% |  |
| CCN1C(=O)/C(=C\N2CCN(c3cccc(Cl)c3)CC2)SC1=S | 14.6% |  |
| COc1cc(OC)c(C(=O)OCC(=O)N2CC(=O)Nc3ccccc32)cc1OC | 0.599% |  |
| CN(C)CCCNC(=O)/C=C/c1ccc(OCc2c(F)cccc2Cl)cc1 |  | 20.6 µM (active) |
| O=C1[C@@H](c2ccccc2)[C@@H](c2ccccc2)N1c1cccnc1 | -8.38% |  |
| O=C(CN1C(=O)c2ccccc2S1(=O)=O)N1CCc2ccccc21 |  | 4.11 µM (active) |
| CCOc1ccccc1NC(=O)c1ccc2c(c1)CCN2S(=O)(=O)c1ccc(C)cc1 | 14.1% |  |
| COC(=O)c1c(NC(=O)CCN2CCOCC2)sc2c1CCCC2 | 7.94% |  |
| Cc1ccc(S(=O)(=O)N2CCCC(C(=O)N3CCN(C)CC3)C2)cc1 (stereo not drawn) | -14.6% |  |
| COc1cccc(Oc2ccc(N)cc2)c1 | 14.4% |  |
| O=C(NCc1ccccc1)c1cccc(NC(=O)N2CCSc3ncccc32)c1 | -16% |  |
| Cc1cc(C)c(SCCc2ccncc2)c(C)c1 |  | 16.4 µM (active) |
| Cc1ccc(N2CC(C(=O)Nc3ccc(S(=O)(=O)N4CCCC4)cc3)CC2=O)cc1C (stereo not drawn) | -26.7% |  |
| CCC(C)N1C(=O)S/C(=C/c2ccc(Sc3nc4ccccc4[nH]3)o2)C1=O (stereo not drawn) |  | 0.731 µM (active) |
| Cn1nccc1CNC(=O)c1ccnn1C | -3.22% |  |
| COc1ccccc1C(=O)Nc1ccc(OCc2nnc3c4ccccc4c(C)nn23)cc1 |  | 9.2 µM (active) |
| Cc1nn(-c2ccccc2)c(C)c1NC(=O)COC(=O)c1cc(Cl)ccc1O | -12.6% |  |
| COc1cccc(CNS(=O)(=O)c2ccc3c(c2)CC(C)N3C(C)=O)c1 (stereo not drawn) | -2.36% |  |

| SMILES | activity change, negative = inhibition | Potency |
| --- | --- | --- |
| CNC(=S)N1CCN(c2ccccn2)CC1 | -6.46% |  |
| CCN(C[C@H]1N[C@@](CC)(C(=O)OC)[C@H]2C(=O)N(Cc3ccccc3)C(=O)[C@@H]12)S(=O)(=O)c1ccccc1 | 16.6% |  |
| O=S(=O)(c1ccc2c(c1)OCCO2)N1CCN(S(=O)(=O)c2cc(F)ccc2F)CC1 | 4.79% |  |
| COc1ccc2c(c1)c(N1CCCC1=O)c(C(=O)Nc1ccccc1C(F)(F)F)n2C | 25.9% |  |
| CCCc1nc2c(c(=O)c3ccccc3n2C)c(=O)n1-c1cc(C)cc(C)c1 | 2.46% |  |
| C=CCn1c(=N)n(CC(O)COc2ccc(OC)cc2)c2ccccc21 (stereo not drawn) | -7.41% |  |
| Cc1ccc(N2CCN(C3=NC(=O)/C(=C\c4cccs4)S3)CC2)cc1 | -1.2% |  |
| Cc1ccc(CCNC(=O)c2nnc(Cc3cccc(F)c3)o2)cc1 | -25.7% |  |
| CC(=O)N1c2ccc(S(=O)(=O)N3CCC(C(=O)NC4CCCCC4C)CC3)cc2CC1C (stereo not drawn) | -27.4% |  |
| O=C(CCCCn1c(=O)c2ccccc2n(CC(=O)Nc2cccc(C(F)(F)F)c2)c1=O)NCc1ccc2c(c1)OCO2 | -14.1% |  |
| C/C(=N\NC(=O)Cc1ccc(Cl)cc1)c1ccccn1 |  | 3.26 µM (active) |
| COc1ccc2[nH]c(=S)cc(C)c2c1 | 0% |  |
| COc1ccccc1C1C(C#N)=C(N)Oc2c1c(-c1ccccc1)nn2-c1ccccc1 (stereo not drawn) |  | 20.6 µM (active) |
| COc1ccc(-n2c(C)cc(C(=O)CSc3nnc(-c4cccs4)o3)c2C)cc1 |  | 18.4 µM (active) |
| COc1ccc(Cl)cc1C=CC=Nc1ccc(S(N)(=O)=O)cc1 | -33.7% |  |
| COc1ccc(S(=O)(=O)NCc2cccnc2)cc1NC(=O)c1ccc(C)cc1 | -15.4% |  |
| O=C1N(Cc2ccccc2)c2ccc(Cl)cc2C1(O)c1c[nH]c2ccccc12 (stereo not drawn) | 1.03% |  |
| Cn1c(=O)c(C(=O)O)nn(-c2ccccc2)c1=O | 7.58% [at 9.27 µM] |  |
| CCOC(=O)c1ccc(NC(=O)C2CC(=O)N(c3ccc4c(c3)OCCO4)C2)cc1 (stereo not drawn) | -15.5% |  |
| O=C(CCC(=O)c1ccccc1)NCc1cccc(C(F)(F)F)c1 | 3.64% |  |
| O=c1[nH]c(N2CCN(Cc3ccc4c(c3)OCO4)CC2)nc2c1CCCC2 | -8.11% |  |
| COc1cccc(NC(=O)c2ccc(S(=O)(=O)N(C)C)cc2)c1 | -11.6% |  |
| COc1cc(OC)c(OC)cc1/C=N/Nc1ncnc2c1[nH]c1ccc(C)cc12 | 1.21% |  |
| CCOC(=O)c1cccc(NC(=O)C(Cc2ccccc2)NS(=O)(=O)c2cccc3nsnc23)c1 (stereo not drawn) | 24.3% |  |
